TSHR antag: blocks TSH signaling through the human TSH receptor; P16473; TSHR-expressing cells, TSH-stimulated cAMP HTRF, 2 h; active compounds read low; activity change, negative = inhibition, % at 11.5 µM; 330,000 tested, 0.2% active; AID 504810;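 active = activity change below a set negative limit, meaning inhibition stronger than a set level, cut at about -70% in these data; inconclusive = activity change between two set negative limits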
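Competitive HTRF cAMP read-out (cryptate anti-cAMP antibody, cAMP-d2; 30 min, room temperature) in freshly harvested TSHR cells. Compounds added before TSH at EC80 (4nM final), followed by 2 hours' incubation at 37 deg C.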
Gal4-VP16 FLuc: inhibits Gal4-VP16 luciferase reporter, ROR gamma counter-screen | 310,000 tested, 3.5% active | Potency, µM (titrated, usually from 53.6 µM), most hits filed as inhibitors | Drosophila S2 Gal4-VP16 UAS-luciferase, luminescence, 20 h;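 note: Gal4-VP16 expression switched on by copper sulfate through the metallothionein promoter; nearly all actives have a fitted effect of over 50% in size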
B2AR arrestin: recruits beta-arrestin to the human beta2-adrenergic receptor. P07550. AID 492947. 330,000 tested, 0.02% active. beta-arrestin recruitment to beta2AR, cell-based reporter. Potency, µM (doses to about 46.1 µM), most hits filed as activators; note: nearly all actives have a fitted effect of over 65% in size
RORg inh: ROR gamma (mouse) transcription inhibition; P51450; Drosophila S2 Gal4-RORgamma UAS-luciferase reporter, 20 h; Potency, µM (titrated, usually from 53.6 µM), usual class: inhibitors; 310,000 tested, 5.4% active; AID 2551; note: nearly all actives have a fitted effect of over 60% in size
Target sequence (P51450 whole entry, looked up, the tested form may be a part): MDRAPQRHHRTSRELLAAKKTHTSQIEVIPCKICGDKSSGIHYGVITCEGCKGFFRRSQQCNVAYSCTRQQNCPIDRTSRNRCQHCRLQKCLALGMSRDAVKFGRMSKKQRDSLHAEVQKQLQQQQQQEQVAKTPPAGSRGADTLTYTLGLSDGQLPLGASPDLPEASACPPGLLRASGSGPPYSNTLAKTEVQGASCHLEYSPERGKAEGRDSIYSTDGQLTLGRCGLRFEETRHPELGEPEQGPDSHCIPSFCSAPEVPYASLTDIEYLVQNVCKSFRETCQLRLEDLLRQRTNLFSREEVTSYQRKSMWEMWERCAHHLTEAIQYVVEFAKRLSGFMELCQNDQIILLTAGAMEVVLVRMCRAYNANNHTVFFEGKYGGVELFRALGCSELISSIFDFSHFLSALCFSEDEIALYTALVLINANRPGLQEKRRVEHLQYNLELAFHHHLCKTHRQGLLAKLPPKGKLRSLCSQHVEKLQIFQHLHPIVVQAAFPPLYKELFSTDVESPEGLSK
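Using a luciferase readout, inhibitors were identified by reduced reporter activity in Drosophila cells coexpressing a copper-inducible Gal4–ROR gamma fusion and UAS-driven Photinus luciferase, incubated 20 hr after 700 uM copper sulfate.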
ELG1 DNA repair: ELG1-dependent DNA repair inhibition; HEK293T ELG1-luciferase reporter, luminescence, 16 h; DNA damage induced by 5-fluorouridine; Potency, µM (top dose mostly 46.1 µM), actives largely listed as inhibitors; 330,000 tested, 2.3% active; AID 504467; note: nearly all actives have a fitted effect of over 55% in size
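Cells (2,000 per well) received 5-fluorouridine plus test compound or DMSO and were incubated 16 hr at 37 °C, 5% CO2. Luciferase activity was read by luminescence 30 min after ONE-Glo addition; signal suppression marked inhibition of damage-induced ELG1 function.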
A number is an active result; – = inactive; ? = inconclusive; · = no result given; [ ] = another dose, or the depositor's remark. Most compounds without a hit are left out; they make up all but 7.5% or so of the library. Unless noted, calls come from the whole dose curve; as a rule, active = well fitted curve in the direction sought with a large enough effect; inconclusive = small, poorly fitted or top-dose-only effect, or another doubt; inactive = no such curve, though single readings can be large; an effect the other way counts as inactive or inconclusive.

SMILES	TSHR antag	Gal4-VP16 FLuc	B2AR arrestin	RORg inh	ELG1 DNA repair
CCOc1ncccc1C(=O)Nc1cc(C(F)(F)F)ccc1N1CCOCC1	–	·	–	·	–
CCOC(=O)CCN1C(=O)[C@H]2[C@H]3[C@H](O)[C@H](O)C/C(=N/O[C@@H]4O[C@@H](COC(C)=O)[C@@H](OC(C)=O)[C@@H](OC(C)=O)[C@H]4OC(C)=O)[C@H]3CC[C@@H]2C1=O	·	–[10 µM]	·	–[10 µM]	·
CCOC(=O)N1CCC(NC(=O)c2cc(C(=O)Nc3cccc(C(F)(F)F)c3)ccc2CO)CC1	–	?	–	?	8.2µM
CCN(CC)c1ccc(C(=O)NC(=S)N2CCN(Cc3ccc4c(c3)OCO4)CC2)cc1	–	7.1µM	–	6.3µM	–
COc1ccc(NC(=O)CN2CCN(CC(=O)Nc3ccccc3F)CC2)c(OC)c1	–	?	–	?	–
CCCCC/C=C\C/C=C\C/C=C\CCCCC(=O)NC(C)C(=O)O (centres undefined)	·	–	·	–	·
COc1ccc(Cn2c(=O)[nH]c3cc(C(=O)N4CCN(c5ccccc5OC)CC4)ccc3c2=O)cc1	–	–	–	–	21µM
Cc1cc(C)n2[nH]c(=O)c(N=Nc3cccc(C(F)(F)F)c3)c2n1	–	?	–	13µM	–
Cc1ccc(C(=O)Nc2ccc(CC(=O)O)cc2)o1	–	–	–	–	–
O=C(N/N=C/c1cccs1)C(=O)Nc1cccc(Cl)c1	–	10µM	–	3.2µM	?
CCc1nnc(NC(=O)c2ccc(S(=O)(=O)N(C)c3ccccc3)cc2)o1	–	0.56µM	–	0.45µM	7.3µM
ClC(Cl)(c1nnnn1-c1ccccc1)c1nnnn1-c1ccccc1	–	5.01µM	–	10µM	–
C=CCC1(CC=C)CCCN1C(=O)C1CCC(=O)N(CCc2ccccc2)C1 (centres undefined)	–	–	–	?	?
O=C(Nc1ccc(S(=O)(=O)N2CCCC2)cc1)c1cc(=O)c2ccccc2o1	–	–	–	–	–
Cc1ccc(NC(=O)c2nc(S(=O)(=O)Cc3ccccc3C)ncc2Cl)cc1C	?	5µM	–	?	?
O=C(CCCOc1ccc(Cl)cc1Cl)N/N=C/c1ccccc1O	–	–	–	8.91µM	?
S=c1[nH]nc(-c2ccncc2)n1/N=C/c1cccc2ccccc12	–	–	–	–	–
CCOc1cc(/C=C/c2nc3cc(C)c(C)cc3s2)ccc1OCC(=O)N1CCOCC1	–	–	–	?	?
CCOP(=O)(OCC)C(NC(=O)NS(=O)(=O)c1ccc(C)cc1)c1ccccc1 (centres undefined)	–	–	–	–	–
CC(=O)Oc1c(/C=C(\C#N)C(N)=O)[nH]c2ccccc12	–	–	–	–	20.6µM
Nn1c(SCC(=O)Nc2nc3ccccc3s2)nncc1=O	–	–	–	31.6µM	?
Cc1nc2cc(NC(=O)Nc3ccccc3Cl)ccc2n1C	–	11.2µM	–	5.01µM	?
COc1cccc2c1C(=O)c1c(O)c3c(c(O)c1C2=O)C[C@](O)(C(=O)CO)C[C@H]3O[C@@H]1C[C@H](N)[C@H](O)[C@H](C)O1	·	7.1µM	·	1.1µM	·
Cc1ccc(C)c(NC2=C(Cl)C(=O)OC2OC(=O)c2ccco2)c1 (centres undefined)	–	?	–	11µM	–
CC(C)(C)NC(=S)NCc1ccco1	–	–	–	–	?
SMILES	TSHR antag	Gal4-VP16 FLuc	B2AR arrestin	RORg inh	ELG1 DNA repair
O=C(C1CCCN(S(=O)(=O)c2ccc(F)cc2)C1)N1CCCC1 (centres undefined)	–	–	–	–	–
CCn1c(C(=O)N2CCCC(C(=O)NCCc3ccc(C)cc3)C2)cc2sccc21 (centres undefined)	–	–	–	?	18µM
O=C(O)Cn1cc(C(=S)N2CCCCC2)c2ccccc21	–	–	–	–	–
C=CCN(c1ccc(C(=O)NCCSc2ccccc2)cc1)S(C)(=O)=O	–	–	–	?	–
CC1(C)Cc2c(sc3c2c(=N)n(Cc2ccco2)c(=O)n3CC(=O)Nc2ccc(Cl)cc2)CO1	–	–	–	–	21µM
Cc1cc(C(=O)N/N=C/c2ccc(-c3cccc([N+](=O)[O-])c3)o2)n[nH]1	–	–	–	–	–
O=C(Nc1ccc(F)cc1)c1cn(-c2ccccc2)nc1-c1ccncc1	–	–	–	–	20.6µM
CCc1ccc(-c2nc(SCC(=O)c3c(N)n(C4CC4)c(=O)[nH]c3=O)n[nH]2)cc1	–	·	–	·	–
CC(C)N(C(=S)NC1CC2CCC1C2)c1ccccc1 (centres undefined)	–	–	–	?	–
CC1(C)Cc2c(c(N3CCOCC3)nc3sc(-c4ccc(C(=O)O)o4)c(N)c23)CO1	–	–	–	?	2.6µM
Cc1c(C)c2c(c(C)c1O)CC[C@@](C)(C(=O)O)O2	·	–	·	–	·
CCOC(=O)c1sc(NC(=O)c2ccncc2)c(C#N)c1C	–	?	–	?	21µM
Cc1ccccc1/C=C/c1nc2ccccc2c(=O)n1CCc1ccccc1	–	–	–	–	16.4µM
CC(C)(C)OC(=O)C(Cl)(C(=O)OC(C)(C)C)c1ccc2nnnn2n1	–	?	–	13µM	?
Cc1ccc(CNc2ncnc3ccc(-c4c(C)noc4C)cc23)cc1	·	–	·	–	·
O=C(c1n[nH]c2ccccc12)N1CCN(S(=O)(=O)c2ccccc2)CC1	–	·	–	·	–
c1ccc(Nc2nc(-c3ccncc3)nc3ccccc23)cc1	–	–	–	–	2.06µM
O=C(Nc1ccc(Br)cc1)C1OCCc2ccccc21 (centres undefined)	–	–	–	–	–
CCOc1ccccc1N(CC(=O)NCC1CCCO1)C(=O)CCC(=O)Nc1ccccn1 (centres undefined)	–	–	–	35µM	–
Cc1cc(Oc2ccccc2)nc(SCC(=O)Nc2ccc(Cl)cc2Cl)n1	–	–	–	3.5µM	–
Clc1ccc(C[n+]2cc(-c3ccccc3)n3c2CCCCC3)c(Cl)c1	–	13µM	–	?	?
CCC(C)(C)C1CCC2(CC1)NC(=O)N(CC(=O)NCCc1c[nH]c3ccccc13)C2=O (centres undefined)	–	·	–	·	–
